system: Staphylococcus aureus; experiment: Antibacterial activity against Staphylococcus aureus MRSA ATCC 43300 (CO-ADD:GP_020); MIC in CAMBH media using NBS plates, by Resazurin F(560/590); format: functional; conditions: Concentration 20 uM, ASSAY_TEST Inhibition of Bacterial Growth, detection method Resazurin, Fluorescence (ex560/em590), MEDIA CAMHB, plate type 384well, CORNING #3640, time 18 hr

Structure (SMILES) | Inhibition [%]
Cc1cc(OCCCCOc2ccc(C#N)cc2)ccc1[N+](=O)[O-] | 20.1
CC1=CC(C)(C(Cl)(Cl)Cl)C(C)=C/C1=N/O (stereo not drawn) | 1.65
CCOC(=O)c1c(C)nc(C)c(C(=O)OCC)c1-c1ccc(OC)cc1 | 0.94
CCOC(=O)C(=O)Cc1cccnn1 | 12.36
COc1ccc([N+](=O)[O-])cc1NS(=O)(=O)c1ccc(C)cc1 | 7.11
CC(=O)Oc1ccc(OC(C)=O)c2c1CC1(C)OC1(C)C2 (stereo not drawn) | 13.73
CCOc1ccc(Nc2c3ccccc3nc3ccccc23)cc1 | -9
CS/C(=C\c1ccc(C(=O)c2ccc(C)cc2)n1C)[S+](C)[O-] (stereo not drawn) | 7.5
COC(=O)C1=C(C)NC(C)=C(C(=O)OC)C(N2C(=O)CCC2=O)C1 (stereo not drawn) | 18.88
Cc1ccc(S(=O)(=O)CCOC(=O)CNC(=O)OCc2ccccc2)cc1 | 0.28
CC(=O)Nc1cccc(NC(C)=O)n1 | 23.71
Nc1nc(SCc2ccccn2)c2ncn(C3OC(CO)C(O)C3O)c2n1 (stereo not drawn) | 6.83
Cn1ncc2c(Nc3cccc(Cl)c3)nc(Nc3cccc(Cl)c3)nc21 | 15.88
Oc1ccc(Nc2ccnc3cc(Cl)ccc23)cc1 | -0.21
CN(C)c1ncnc2c1ncn2-c1ccccc1 | -6.98
Cc1nc([N+](=O)[O-])cn1-c1nc2ccccn2c1[N+](=O)[O-] | 12.97
Oc1ccc(/C=C\c2cnccn2)cc1 | 3.99
O=C(O)C(Cc1ccccc1N(CCO)CCO)N1C(=O)c2ccccc2C1=O (stereo not drawn) | 11.82
Nc1ncncc1-c1ccc2ccccc2c1 | 8.62

system: Acinetobacter baumannii; experiment: Antibacterial activity against Acinetobacter baumannii ATCC 19606 (CO-ADD:GN_034); MIC in CAMBH media using NBS plates, by Resazurin F(560/590); format: functional; conditions: Concentration 20 uM, ASSAY_TEST Inhibition of Bacterial Growth, detection method Resazurin, Fluorescence (ex560/em590), MEDIA CAMHB, plate type 384well, CORNING #3640, time 18 hr

Structure (SMILES) | Inhibition [%]
Oc1ncnc(CN2CCCCC2)c1O | 1.82
CCOC(=O)Cc1cc(O)c2cc(C)ccc2n1 | -4.86
Sc1nc2c[nH]c(S)nc-2n1 | -11.86
O=C(O)c1ccc(N2CCCCC2)cc1O | -7.54
NC(CC(=O)Nc1cc(C(F)(F)F)ccc1Cl)=NO | -1.74
Cc1c(O)ccc2c(O)c(NC(=O)c3ccc4c(c3)CCC(C)(C)O4)c(=O)oc12 [CYCLONOVOBIOCIC ACID] | 10.56
CS(=O)(=O)O.Cc1cc2c(cc1[N+](=O)[O-])NC(CNC(C)C)CC2 (stereo not drawn) | 12.49
O=C(O)CSc1ccc(NC(=O)Nc2ccccc2F)cc1 | 6.88
O=C(O)c1ccccc1-n1c2ccccc2c2ccccc21 | 6.58
C#CCNc1ccc(C(=O)OCC)cc1 | 8.65
CCOC(=O)N1C/C(=C\c2ccccc2)C(=O)/C(=C/c2ccccc2)C1 | 7.26
CC(C)(C)NC1=NCCNC(c2ccccc2)=C1.CS(=O)(=O)O | 8.25
Nc1ccccc1C(=O)Nc1ccc(Cl)cc1Cl | -19.7
CN(c1cccnc1)c1[nH]cnc2nncc1-2 | -4.86
O=C(c1ccccc1)c1ccccc1C(=O)c1ccccc1 | 12.71
c1ccc(-n2nnnc2-c2cccc3ccccc23)cc1 | 8.55
CN1N=C/C(=C/NC(N)=O)C1=O | -2.43
CCCCC(=O)N1CCCC(C)C1 (stereo not drawn) | -11.97
CN(C)S(=O)(=O)Nc1ccccn1 | 9.21
Nc1ncnc2c1ncn2C1C=C(CO)C(O)C1O (stereo not drawn) | -16.45

Structure (SMILES) | Inhibition [%]
Cc1cc(OCCCCOc2ccc(C#N)cc2)ccc1[N+](=O)[O-] | 6.74
CC1=CC(C)(C(Cl)(Cl)Cl)C(C)=C/C1=N/O (stereo not drawn) | -20.29
CCOC(=O)c1c(C)nc(C)c(C(=O)OCC)c1-c1ccc(OC)cc1 | 2.04
CCOC(=O)C(=O)Cc1cccnn1 | -7.97
COc1ccc([N+](=O)[O-])cc1NS(=O)(=O)c1ccc(C)cc1 | 4.99
CC(=O)Oc1ccc(OC(C)=O)c2c1CC1(C)OC1(C)C2 (stereo not drawn) | 5.72
CCOc1ccc(Nc2c3ccccc3nc3ccccc23)cc1 | -1.21
CS/C(=C\c1ccc(C(=O)c2ccc(C)cc2)n1C)[S+](C)[O-] (stereo not drawn) | 7.53
COC(=O)C1=C(C)NC(C)=C(C(=O)OC)C(N2C(=O)CCC2=O)C1 (stereo not drawn) | 6.44
Cc1ccc(S(=O)(=O)CCOC(=O)CNC(=O)OCc2ccccc2)cc1 | 8.19
CC(=O)Nc1cccc(NC(C)=O)n1 | -5.95
Nc1nc(SCc2ccccn2)c2ncn(C3OC(CO)C(O)C3O)c2n1 (stereo not drawn) | 2.95
Cn1ncc2c(Nc3cccc(Cl)c3)nc(Nc3cccc(Cl)c3)nc21 | -2.31
Oc1ccc(Nc2ccnc3cc(Cl)ccc23)cc1 | 16.04
CN(C)c1ncnc2c1ncn2-c1ccccc1 | -8.04
Cc1nc([N+](=O)[O-])cn1-c1nc2ccccn2c1[N+](=O)[O-] | -5.05
Oc1ccc(/C=C\c2cnccn2)cc1 | -7.27
O=C(O)C(Cc1ccccc1N(CCO)CCO)N1C(=O)c2ccccc2C1=O (stereo not drawn) | 6.12
Nc1ncncc1-c1ccc2ccccc2c1 | 6.7

Reference: ChEMBL document CHEMBL4296182, “CO-ADD screening of NIH NCI Diversity Set V”
